Rows were chosen to be rich in hits. Some 2.5% of all compounds tested hit in one or more screens of this group.
D2 ag-1 = activates the human D2 dopamine receptor | activation, % at 2 µM | HEK293 T-REx D2 cells, calcium flux agonist mode | 340,000 compounds, 0.53% hits | P14416;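 active = activation over 3 SD above normal in the single-dose calcium agonist read, cut at about 30% in these data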
Target sequence (P14416 whole entry, looked up): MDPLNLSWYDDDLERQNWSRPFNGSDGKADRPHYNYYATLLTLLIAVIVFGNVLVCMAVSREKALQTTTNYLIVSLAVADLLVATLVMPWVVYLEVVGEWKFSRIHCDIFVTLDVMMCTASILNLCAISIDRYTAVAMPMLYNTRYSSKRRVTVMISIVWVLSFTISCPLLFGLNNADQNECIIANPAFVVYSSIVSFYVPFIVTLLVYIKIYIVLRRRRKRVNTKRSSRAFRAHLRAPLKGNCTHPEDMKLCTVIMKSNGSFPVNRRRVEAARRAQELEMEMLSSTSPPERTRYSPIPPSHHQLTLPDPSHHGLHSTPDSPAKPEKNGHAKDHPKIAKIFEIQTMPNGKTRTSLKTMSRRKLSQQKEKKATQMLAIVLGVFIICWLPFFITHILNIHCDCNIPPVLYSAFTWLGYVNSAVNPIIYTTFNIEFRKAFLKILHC
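Tetracycline-induced HEK293 Trex cells with D2 receptor force-coupled to calcium signaling, plated overnight at 30 C and loaded with no-wash calcium dye. Calcium flux read kinetically for 180 s after compound addition; responses flag agonists.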
D2 ag-2 = activates the human D2 dopamine receptor. AID 624465. 360,000 compounds, 0.084% hits. activation, % (test concentration not listed). P14416. DiscoveRx PathHunter D2 beta-arrestin, luminescence, 90 min; 100% = 57 uM dopamine signal; in the data active = activation above about 40%; inconclusive = between about 15% and that limit
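DiscoveRx PathHunter D2 beta-arrestin cells (2,100/well) attached overnight, then compound-stimulated 90 min at 37 C in HBSS/10 mM HEPES/0.1% Tween-20 buffer; beta-galactosidase complementation read by luminescence after 1 h at ambient temperature. Dopamine 57 uM final (EC100) as control.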
D2 PAM-1 = potentiates the human D2 dopamine receptor allosterically; P14416; potentiation, % (concentration not given with the values); DiscoveRx D2 beta-arrestin cells, luminescence, 90 min; 100% = 57 uM dopamine signal; 360,000 compounds, 0.23% hits; in the data active = potentiation above about 50%; inconclusive = mostly about 30% to 49%
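D2 cells co-treated with compound plus 50 nM dopamine (EC20) for 90 min at 37 deg C to detect potentiation. Beta-arrestin recruitment was read as enzyme-fragment luminescence after 1 h at ambient temperature. Full response was set by 57 uM dopamine.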
Anesthetic bind = binds horse apoferritin like a general anesthetic. Potency, µM (highest dose often 77.5 µM), usual class: inhibitors. AID 485281. 350,000 compounds, 0.074% hits. P02791. apoferritin/1-aminoanthracene competitive binding, fluorescence; note: nearly all actives have a fitted effect of over 20% in size
Target sequence (P02791 2-175 limits assumed): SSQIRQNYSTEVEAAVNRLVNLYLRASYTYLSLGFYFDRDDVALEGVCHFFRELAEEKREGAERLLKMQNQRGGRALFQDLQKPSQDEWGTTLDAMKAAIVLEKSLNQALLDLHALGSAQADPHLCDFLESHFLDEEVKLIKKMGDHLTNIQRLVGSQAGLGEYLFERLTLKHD
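10 uM apoferritin + 50% sat. 1-AMA, PBS; cpd 10 min RT; Ex380/Em535 endpoint; normalized to free probe vs complex; 4-param Hill fit; propofol titration as pos. ctrl.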
D2 antagonist = antagonizes the human D2 dopamine receptor; P14416; HEK293 TREx D2 cells, calcium flux, dopamine EC80; inhibition, % at 10 µM; 340,000 compounds, 2% hits; AID 485344; in the data active = inhibition above about 30%; inactive = below that, where a call was filed
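Dopamine at EC80 is the agonist stimulus; test compounds precede it by 180 s. Calcium flux read kinetically in a force-coupled, inducible HEK293 T-REx D2 cell line.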
D2 PAM-2 = positive allosteric modulators of human D2 dopamine receptor | P14416 | HEK293 T-REx D2, calcium flux, EC20 dopamine potentiation | potentiation, % at 10 µM | 340,000 compounds, 0.34% hits | AID 485347;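 active = potentiation over 3 SD above the plate norm, cut at about 30% in these data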
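Potentiation of an EC20 dopamine calcium response measured kinetically over 180 s, after a preceding 180 s compound-only read flagging agonists. Cells: inducible Hek293 Trex D2 line, 4000/well, cultured overnight at 30 C before dye loading.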
D3 arrestin ag = activates human D3 dopamine receptor beta-arrestin recruitment; AID 720506; 2,300 compounds, 4% hits; Potency, µM (series often up to 76.9 µM), most hits filed as activators; DiscoveRx D3 beta-arrestin cells, luminescence, 90 min; shares compounds with D2 ag-1; note: nearly all actives have a fitted effect of over 70% in size
D2 ag-3 = activates human D2 dopamine receptor in D3 counterscreen | 2,300 compounds, 5.9% hits | shares compounds with D2 ag-1 | AID 720507 | DiscoveRx PathHunter D2 beta-arrestin, luminescence, 90 min; response scale: percent relative to full dopamine signal | Potency, µM (series often up to 76.9 µM), usual class: activators; note: nearly all actives have a fitted effect of over 70% in size
A number is an active result; i = inactive; ? = inconclusive; nt = no result given. Unless noted, calls come from the whole dose curve; as a rule, active = well fitted curve in the direction sought with a large enough effect; inconclusive = small, poorly fitted or top-dose-only effect, or another doubt; inactive = no such curve, though single readings can be large; an effect the other way counts as inactive or inconclusive.

SMILES	D2 ag-1	D2 ag-2	D2 PAM-1	Anesthetic bind	D2 antagonist	D2 PAM-2	D3 arrestin ag	D2 ag-3
CC(=O)c1ccc(S(=O)(=O)N2CCCC(N(C)CCc3ccccn3)C2)cc1 (stereo unspecified)	55	i	i	i	i	i	i	i
Cc1ccc(C(O)c2ncc(-c3ccc(Cl)cc3)[nH]2)cc1F (stereo unspecified)	nt	i	i	nt	nt	nt	nt	nt
CC(C)N1CCN(CC2COc3ccccc3O2)CC1 (stereo unspecified)	35	i	i	i	i	i	i	i
COc1ccccc1OCc1ccc(C(=O)NN)cc1	nt	i	i	?	i	i	nt	nt
CCCN1C(=O)/C(=C/c2c(NCCCOC(C)C)nc3c(C)cccn3c2=O)SC1=S	i	i	i	i	i	i	i	i
CCOC(=O)N1CCC(N(CCCOC)C(=O)Nc2ccc(CC)cc2)CC1	i	i	i	i	i	i	i	i
CCOc1cc(N2CCOCC2)c(OCC)cc1NC(=O)COc1cccc(CC)c1	i	i	i	nt	i	i	i	i
Fc1ccc(CCNC(=S)Nc2ccc(F)cc2)cc1	i	i	i	i	i	i	nt	nt
Cc1ccc(S(=O)(=O)N2CCOC2CNC(=O)C(=O)NCc2ccc3c(c2)OCO3)cc1 (stereo unspecified)	i	i	i	?	66	i	i	i
COc1ccc(CNC(=O)Nc2ccc(OC)cc2)cc1	i	i	i	i	i	i	nt	nt
COCc1c(C(=O)N2CCN(Cc3ccc4c(c3)OCO4)CC2)oc2ccccc12	70	46	i	nt	70	i	i	10µM
Cc1ccc(C(=O)N2CCC(C(=O)NCc3cccnc3)CC2)cc1	i	i	i	i	i	i	nt	nt
COCCCN1C(=O)C2C(C(=O)Nc3cccc(Cl)c3)C3C=CC2(O3)C1C(=O)NC1CCCCC1 (stereo unspecified)	i	i	i	i	i	i	nt	nt
O=C(CSc1nnc2ccccn12)NC(=O)Cc1ccccc1	i	i	i	i	i	i	nt	nt
Cc1ccc(CNC(=O)c2cccc3c2C(=O)c2ccc(N4CCOCC4)cc2S3(=O)=O)cc1	i	i	i	nt	i	i	i	i
c1ccc(CN2CCN(Cc3nnc(-c4ccccc4)o3)CC2)cc1	i	i	i	i	i	i	nt	nt
COc1ccc(NS(=O)(=O)c2ccc3oc(Nc4ccc5c(c4)OCCO5)nc3c2)cc1	nt	i	i	i	nt	nt	nt	nt
c1ccc2nc(N3CCN(Cc4ccc5c(c4)OCO5)CC3)cnc2c1	i	i	i	i	i	i	nt	nt
Cc1ccc(N2NC(=O)/C(=C/c3ccc(-c4ccc(Cl)c(C(=O)O)c4)o3)C2=O)cc1	i	i	i	i	i	i	nt	nt
Cc1ccc(CN2CCN(C(=O)c3ccco3)CC2)cc1	66	70	56	i	82	i	?	4.5µM
Cc1ncsc1CCOC(=O)c1ccc(N2CCOCC2)c([N+](=O)[O-])c1	i	i	i	i	i	i	?	?
CC(C)=CC(=O)N1CC[C@@H](N2CCN(c3ccccc3F)CC2)[C@H](O)C1	80	43	i	i	46	i	i	?
COc1cccc(C2C(C(=O)c3cccs3)=C(O)C(=O)N2CCCn2ccnc2)c1OC (stereo unspecified)	i	nt	nt	i	i	i	nt	nt
CCOc1cc(/C=C2/C(=O)ON=C2C)ccc1OCc1ccccc1	i	i	i	i	i	i	nt	nt
COc1cccc(CN2CCC(C(=O)N3CCN(Cc4ccc5c(c4)OCO5)CC3)CC2)c1	i	i	i	i	i	i	nt	nt
SMILES	D2 ag-1	D2 ag-2	D2 PAM-1	Anesthetic bind	D2 antagonist	D2 PAM-2	D3 arrestin ag	D2 ag-3
CC(C(=O)NCc1cccnc1)N1C(=O)c2ccccc2C1=O (stereo unspecified)	i	i	i	i	i	i	nt	nt
O=C(CN1CCN(Cc2ccccc2)CC1)NC(=O)NC1CCCCC1	i	i	i	i	i	i	nt	nt
CCOc1cccc(-c2c(C(=O)N/N=C/c3ccsc3)nnn2-c2nonc2N)c1	i	i	i	i	i	i	i	i
CC1CCC(NC(=O)COC(=O)CSc2ccc(C(N)=O)cc2[N+](=O)[O-])CC1 (stereo unspecified)	i	i	i	nt	i	i	nt	nt
O=S(=O)(c1ccc(Cl)cc1)N1CCN(CCc2ccccc2)CC1	i	i	i	i	i	i	nt	nt
Cc1cc(NC(=O)NC(=O)c2cccc(OC(F)(F)C(F)F)c2)n[nH]1	i	i	i	i	i	i	nt	nt
CN(CC(=O)Nc1ccc(F)cc1)C(=O)C1Cc2ccccc2CN1S(C)(=O)=O (stereo unspecified)	i	i	i	nt	i	i	nt	nt
Cc1cc(C(=O)Nc2sc3c(c2C#N)CCCCC3)cs1	i	i	i	?	i	i	nt	nt
COc1ccc(C2N(Cc3ccccc3)CCN2Cc2ccccc2)cc1[N+](=O)[O-]	i	i	i	i	i	i	i	i
CCOC(=O)c1c(C)nc2sc3c(=O)n(-c4ccc(C)cc4)cnc3c2c1-c1ccc(OC)cc1	i	i	i	i	i	i	nt	nt
CC1(C)CC(=O)C2=C(C1)N(c1ccc(F)cc1)C(=O)NC2(C(F)(F)F)C(F)(F)F	i	i	i	i	i	i	nt	nt
COc1ccc(C(OCC(O)CNCCc2ccccc2)c2ccc(OC)cc2)cc1 (stereo unspecified)	51	i	i	i	i	i	i	i
CC(C)NC(=O)COc1coc(CN2CCN(Cc3ccccc3)CC2)cc1=O	i	i	i	i	i	i	nt	nt
COc1cccc(N2CC(=O)N(NC(=O)CSc3nc(C)cc(C)c3C#N)CC2=O)c1	43	i	i	i	i	i	i	i
CN(C)N1C(N)=C(C#N)C(c2cccc(Cl)c2)C2=C1CCCC2=O (stereo unspecified)	i	i	i	i	i	i	nt	nt
CN1CCc2c(sc(/N=C/c3cc(C(C)(C)C)ccc3O)c2C#N)C1	92	43	i	i	90	i	i	?
Clc1cccc(OCCN2CCN(CCOc3cccc(Cl)c3)CC2)c1	74	?	i	i	93	i	?	i
C/C(=N\NC(=O)CN1CCCCC1)c1ccccc1O	65.2	i	i	i	84.6	i	i	i
CN(C)Cc1c(C(=O)Nc2ccccc2)[nH]c2ccccc12	i	i	i	nt	45.0	i	i	i
COc1ccc(C2=CC(=O)C[C@H](c3ccc(OC)c(OC)c3)C2)cc1	i	i	i	nt	i	i	i	i
Cc1ccc(OCc2nnc(NC(=O)c3ccco3)s2)cc1	i	i	i	i	i	i	nt	nt
CCN(CC)C(=O)Cn1cc(C(=O)C(=O)N2CCN(Cc3ccccc3)CC2)c2ccccc21	58	i	i	i	i	i	i	i
CCOC(=O)C1=CCN(Cc2ccccc2)CC1	83	77	i	i	101	i	i	?
COc1ccc(OC)c(-c2nc(CN3CCN(C(=O)c4ccco4)CC3)c(C)o2)c1	49	i	i	i	i	i	i	i
COc1cc(/C=N/Nc2cc(C)nc(NS(=O)(=O)c3ccccc3)n2)ccc1O	i	i	i	i	i	i	i	i

Compound activity deposited in PubChem by National Center for Advancing Translational Sciences (NCATS).
